# IL1B secr inh = blocks inflammasome-driven IL-1 beta release; activity change, % at 57.5 µM; AID 743279; hit rate 4.7% among 360,000; THP-1 LPS/ATP IL-1B secretion, AlphaLISA, 16 h; stronger effect = lower value; in the data active means activity change below about -50%; inconclusive means mostly about -30% to -49%
#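 THP-1 cells pretreated 1 hr with compounds (up to 57.5 uM final), then stimulated with LPS (250 ng/mL final) plus ATP (1.25 mM final); secreted IL-1B measured by AlphaLISA after 16 hr, decreased signal indicating inhibition.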
# TDP1 cell noCPT = qHTS for Inhibitors of human tyrosyl-DNA phosphodiesterase 1 (TDP1): qHTS in cells in absence of CPT | AID 686978, 2013 | Potency, µM (top dose mostly 46.2 µM), inactives show at the highest dose activity change, negative = growth inhibition, usual class: inhibitors | DT40 Tdp1-/- hTDP1 cells, no CPT, ATP luminescence, 48 h | hit rate 15% among 420,000; further: potency means the concentration at half of the fitted maximal effect; nearly all actives have a fitted effect of over 55% in size
#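 Cells were dispensed at 400 per well, compounds added by pin tool, plates incubated ≥48 hr at 37 °C, then CellTiter-Glo added for 30 min at room temperature before luminescence reading. Line: DT40 Tdp1-/- complemented with hTDP1; camptothecin omitted.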
# HT1080NT lethal = kills 2HG-producing HT-1080-NT fibrosarcoma cells; HT-1080-NT fibrosarcoma viability, CellTiter-Glo ATP luminescence, 48 h; Potency, µM (series often up to 46.1 µM), for inactives: at the top dose activity, negative = less viability, most hits filed as cytotoxic; hit rate 1.6% among 360,000;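 further: NT is the 2HG producing partner of a matched IDH1 knockdown line; potency means the concentration at half of the fitted maximal effect; 0% = DMSO-treated cells and -100% = media-only wells without cells; nearly all actives have a fitted effect of over 55% in size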
#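 HT-1080-NT fibrosarcoma cells (2HG-overproducing), 750 cells/well in RPMI with 5% FBS, dosed after 2 h and incubated 48 h at 37C. CellTiter-Glo luminescence normalized to DMSO and no-cell wells; concentration-response curves fitted and classed.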
# TDP1 cell CPT = growth inhibition of DT40 Tdp1-/-;hTDP1 cells with camptothecin (screen for TDP1 inhibitors) | Potency, µM (top dose mostly 46.2 µM), without a hit: at the top dose activity change, negative = growth inhibition, actives largely listed as inhibitors | chicken DT40 Tdp1-/-;hTDP1 cells + 20 nM CPT, ATP luminescence, 48 h | hit rate 12% among 420,000; further: potency means the concentration at half of the fitted maximal effect; nearly all actives have a fitted effect of over 55% in size
#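 Chicken DT40 Tdp1-/- cells stably complemented with human TDP1 were seeded at 400 cells/well in medium containing 20 nM camptothecin, exposed to pin-transferred compounds, and grown at 37 °C for at least 48 hr. Viability was read as ATP luminescence.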
# 12-LOX inh = ALOX12 (human) lipoxygenase inhibition | hit rate 1.1% among 580,000 | purified 12hLO, xylenol orange hydroperoxide absorbance | P18054 | Potency, µM (series often up to 108 µM), without a hit: at the top dose activity change, negative = inhibition, hits mostly inhibitors; further: potency means the concentration at half of the fitted maximal effect
# Target sequence (P18054 whole entry, looked up): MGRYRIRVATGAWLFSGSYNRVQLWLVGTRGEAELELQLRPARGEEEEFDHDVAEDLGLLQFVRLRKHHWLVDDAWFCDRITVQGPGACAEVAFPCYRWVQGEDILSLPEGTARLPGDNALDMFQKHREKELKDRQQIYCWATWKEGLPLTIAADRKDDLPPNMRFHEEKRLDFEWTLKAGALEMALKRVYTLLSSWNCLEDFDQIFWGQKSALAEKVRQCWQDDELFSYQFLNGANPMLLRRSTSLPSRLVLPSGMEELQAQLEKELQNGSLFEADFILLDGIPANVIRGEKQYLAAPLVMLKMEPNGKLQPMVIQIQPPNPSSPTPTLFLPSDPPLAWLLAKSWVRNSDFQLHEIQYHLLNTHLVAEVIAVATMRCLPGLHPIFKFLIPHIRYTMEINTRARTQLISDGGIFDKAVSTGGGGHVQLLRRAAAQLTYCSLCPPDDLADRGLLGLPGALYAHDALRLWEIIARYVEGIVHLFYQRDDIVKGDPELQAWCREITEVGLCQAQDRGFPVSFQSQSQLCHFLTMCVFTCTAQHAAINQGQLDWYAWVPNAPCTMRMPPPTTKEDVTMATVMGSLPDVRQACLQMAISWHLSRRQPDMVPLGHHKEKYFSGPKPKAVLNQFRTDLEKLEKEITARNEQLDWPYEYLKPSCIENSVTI
#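 Hydroperoxide product was detected by ferrous iron/xylenol orange as the 573 to 405 nm absorbance ratio. Arachidonic acid at 40 uM (final) was turned over for 30 min at room temperature by 150 nM human 12hLO, pH 7.0 Hepes buffer, after 15 min compound preincubation.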
# HT1080 IDH1KD tx = HT-1080 IDH1 knockdown cell toxicity (counter line). HT-1080 IDH1 knockdown viability, ATP luminescence, 48 h. Potency, µM (highest dose often 46.1 µM), inactives show top-dose activity, negative = toxicity, actives largely listed as cytotoxic. hit rate 2% among 360,000;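 further: potency means the concentration at half of the fitted maximal effect; 0% = DMSO wells and -100% = cell-free medium wells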
#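 After a 2 h attachment period, IDH1KD HT-1080 cells took pin-transferred compound for 48 h at 37 °C; ATP-based luminescence after 10 min room-temperature reagent incubation reported viability.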
# Numbers without * were called inactive; ? = inconclusive; nt = no result shown; ! = not confirmed by another sample; [ ] = another dose, or the depositor's remark. This excerpt belongs to a sample that is enriched for hits. Unless noted, the call rests on the fitted dose curve; in most records, active means well fitted curve in the direction sought with a large enough effect; inconclusive means small, poorly fitted or top-dose-only effect, or another doubt; inactive means no such curve, though single readings can be large; an effect the other way counts as inactive or inconclusive. Unless noted, on the % scale 0 is the no-effect control and ±100 the full control effect.
SMILES,IL1B secr inh,TDP1 cell noCPT,HT1080NT lethal,TDP1 cell CPT,12-LOX inh,HT1080 IDH1KD tx
CCCCOC(=O)c1ccc(NC(=O)c2cc(=O)c3ccc(C)cc3o2)cc1,nt,nt,nt,nt,-16%,nt
COCC(C)NC(=O)CSc1nc(-c2ccccc2)c(-c2ccccc2)o1 (configuration not stated),4,8.2µM*,0%,12µM*,?,-4%
Cc1ccc(C)c(N2CCN(CC(=O)Nc3ccc4[nH]c(=O)[nH]c4c3)CC2)c1,-5,?,-11%,-23%,25%,0%
CO[C@H]1/C=C/O[C@@]2(C)Oc3c(C)c(O)c4c(O)c(c5c(c4c3C2=O)NC2(CCN(CC(C)C)CC2)N=5)=NC(=O)/C(C)=C\C=C\[C@H](C)[C@H](O)[C@@H](C)[C@@H](O)[C@@H](C)[C@H](OC(C)=O)[C@@H]1C,-14,21µM*,?,?,-11%,-28%
Cc1nn(C)c(C)c1CN1C[C@@H](COCC2CC2)[C@H](c2ccccn2)C1,nt,nt,nt,nt,77%,nt
COc1cc(OC)c2ccc(=O)oc2c1C(CC(=O)N1CCN(c2ccccc2)CC1)c1ccc2c(c1)OCO2 (configuration not stated),-25,?,8%,?,-6%,-4%
Cc1noc(C2CC3(CCN(C(=O)C4CC4)CC3)CN2C)n1 (configuration not stated),nt,nt,nt,nt,16%,nt
Cc1cccc(CN(CC(=O)N/N=C/c2cccs2)S(=O)(=O)c2ccc(Cl)cc2)c1,-11,29µM*,-23%,?,-3%,?
Cc1cc(NC(=O)C(C)(C)C)cc(-c2nc3cc(Cl)ccc3o2)c1O,nt,nt,nt,nt,-2%,nt
COc1ccc(CCn2c(N3CCN(CCO)CC3)nc3c2c(=O)[nH]c(=O)n3C)cc1,nt,nt,nt,nt,-18%,nt
Cc1ccc(S(=O)(=O)N2CCCC2CNC(=O)C(=O)Nc2ccc(F)cc2F)cc1 (configuration not stated),-10,15µM*,2%,23µM*,10%,-11%
Cc1cccc(CN2C(=O)N/C(=C/c3ccc(C)s3)C2=O)c1,0,16µM*,-27%,21µM*,74%,?
O=C1N(Cc2cccc(Cl)c2)C[C@@H]2C[C@@H](c3c[nH]c4ccccc34)N3CCC[C@@]123,-20,15µM*,?,?,?,-18%
Cc1ccc(S(=O)(=O)NCc2ccccc2)cc1C(=O)N1CCCC(C(F)(F)F)C1 (configuration not stated),-12,18µM*,?,?,3%,-1%
Cc1cccc(-n2ncc3c2ncn2nc(-c4ccco4)nc32)c1,nt,nt,nt,nt,-8%,nt
C=CCNC(=O)c1onc(CSc2ccc(F)cc2)c1C(=O)NCCOC,-1,-21%,10%,-21%,-13%,0%
CC(C)C1C(=O)N(Cc2cn(CCC3OCCCO3)nn2)CCS(=O)(=O)N1Cc1ccc(-c2ccc(F)nc2)cc1 (configuration not stated),2,16µM*,-7%,?,-10%,0%
O=[N+]([O-])c1ccc(-c2nc(Cl)c3c(n2)CCCC3)o1,-94*,16µM*,-6%,9.2µM*,0%,?
Cc1nn(Cc2ccc(F)cc2)c2sc(C(=O)Nc3ccc(N4CCOCC4)cc3N3CCOCC3)cc12,-26,7.3µM*,-2%,8.2µM*,0%,?
C[c-]1[c-](C)[c-](C)[c-](C)[c-]1C.[Fe].c1cc2nccc(N3CCCC3)[c-]2c1 (configuration not stated),0,6.5µM*,-11%,8.2µM*!,-21%,3%
CN1CCC(NC[C@H]2COCc3nc4cc(F)ccc4n32)CC1,nt,nt,nt,nt,-6%[176 µM],nt
CCOc1ccc(-n2c(=S)sc3c(=O)[nH]c(SCC(=O)NCc4ccco4)nc32)cc1,14,-6%,13%,0%,?,-9%
Cc1ccc(N/C(N)=N/c2nc(C)cc(N3CCCCC3)n2)c(C)c1,-103*,2.6µM*,15µM*,2.3µM*,-4%,?
CCOc1ccc(S(=O)(=O)N2CCCCC2)cc1NC(=O)C1COc2ccccc2O1 (configuration not stated),-8,?,0%,?,-11%,-1%
CCOc1cccc2cc(C(=O)Oc3ccc(OC)cc3)c(=O)oc12,6,5%,2%,4%,35µM*,6%
CCCCN(C(=O)C1Cc2ccccc2C(=O)O1)c1c(N)n(CCC)c(=O)[nH]c1=O (configuration not stated),nt,nt,nt,nt,6%,nt
OCCCCNCc1cc(Br)ccc1OCc1ccccc1F,-70*,?,-28%,?,0%,-17%

# Screening results deposited in PubChem by National Center for Advancing Translational Sciences (NCATS).
